Here are results for 14 compounds from PubChem BioAssay (NCATS).

The structures appear in SMILES notation. Results filed as inconclusive are left out. Unmarked numbers belong to inactive results. Calls of active or inactive are those of the source. Calls come from the whole dose curve; as a rule, active = well fitted inhibition curve with a large enough effect; inconclusive = small, poorly fitted or top-dose-only effect; inactive = flat fitted curve, though single readings scatter.

Test [1] can be described thus: qHTS profiling for inhibitors of Plasmodium falciparum proliferation (AID 504749).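 For activity, negative = inhibition: 0% = DMSO vehicle and full inhibition = artemisinin control.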 Note: nearly all actives have a fitted effect of over 60% in size. Conditions: P. falciparum in erythrocytes, SYBR Green DNA, 72 h. In a few lines:
(§1)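 Three-day growth assay of blood-stage parasites in erythrocytes (0.3% parasitemia, 2.5% hematocrit) at 37 C, 5% CO2, quantified by SYBR Green DNA staining after overnight detergent lysis.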
(qHTS replaces the single test concentration by a dilution series.)

Another test deals with 3D7. Described as above. Particulars: P. falciparum in erythrocytes, SYBR Green DNA, 72 h; series mostly up to 28.7 µM. In a few lines: as §1
A further test has as its system AA1029. The description is as above. Conditions: P. falciparum in erythrocytes, SYBR Green DNA, 72 h; series mostly up to 28.7 µM. In a few lines:
as §1

A further test concerns AS120. The description is as above. Particulars: P. falciparum in erythrocytes, SYBR Green DNA, 72 h; series mostly up to 28.7 µM. In short, it runs like this: as §1
For the next test, the system named is ATS189. Described as above. Particulars: P. falciparum in erythrocytes, SYBR Green DNA, 72 h; series mostly up to 28.7 µM. In a few lines:
as §1

Another test deals with ATS95. Described as above. Particulars: P. falciparum in erythrocytes, SYBR Green DNA, 72 h; series mostly up to 28.7 µM. In short, it runs like this:
as §1

The next test deals with C2A. Described as above. Particulars: P. falciparum in erythrocytes, SYBR Green DNA, 72 h; series mostly up to 28.7 µM. In a few lines: as §1
The next test relates to CP185. Described as above. Conditions: P. falciparum in erythrocytes, SYBR Green DNA, 72 h; series mostly up to 28.7 µM. In a few lines:
as §1

For the next test, the system named is CP191. The test is described as above. Conditions: P. falciparum in erythrocytes, SYBR Green DNA, 72 h; series mostly up to 28.7 µM. In a few lines: as §1
In a further test the test system is CP192. The test is described as above. Particulars: P. falciparum in erythrocytes, SYBR Green DNA, 72 h; series mostly up to 28.7 µM. In short, it runs like this: as §1
Another test relates to CP194. Described as above. Conditions: P. falciparum in erythrocytes, SYBR Green DNA, 72 h; series mostly up to 28.7 µM. In short, it runs like this: as §1
Another test concerns CP201. The test is described as above. Conditions: P. falciparum in erythrocytes, SYBR Green DNA, 72 h; series mostly up to 28.7 µM. In a few lines: as §1
Another test has as its system CP203. The description is as above. Particulars: P. falciparum in erythrocytes, SYBR Green DNA, 72 h; series mostly up to 28.7 µM. In a few lines: as §1
A further test concerns CP211. The description is as above. Particulars: P. falciparum in erythrocytes, SYBR Green DNA, 72 h; series mostly up to 28.7 µM. In short, it runs like this: as §1
The subject of a further test is CP215. The test is described as above. Particulars: P. falciparum in erythrocytes, SYBR Green DNA, 72 h; series mostly up to 28.7 µM. In a few lines: as §1
The subject of the next test is CP217. The test is described as above. Conditions: P. falciparum in erythrocytes, SYBR Green DNA, 72 h; series mostly up to 28.7 µM. In short, it runs like this:
as §1

Another test concerns CP237. The description is as above. Conditions: P. falciparum in erythrocytes, SYBR Green DNA, 72 h; series mostly up to 28.7 µM. In short, it runs like this: as §1
In a further test the test system is 7G8. Described as above. Particulars: P. falciparum in erythrocytes, SYBR Green DNA, 72 h; series mostly up to 28.7 µM. In short, it runs like this: as §1
The mark [2] stands for this setting: at 28.7 µM (top of the series), parasite line A.
The mark [3] stands for this setting: at 28.7 µM (top of the series), parasite line B.
The mark [4] stands for this setting: at 12.8 µM (top of the series), parasite line A.
Setting [5] is: at 12.8 µM (top of the series), parasite line B.
Potency is the fitted concentration of half-maximal effect.

For `Cc1cc(O)c(C(C)C)cc1Cl`, the results for the activity, negative = inhibition in test [1] (setting [2]) and in test [1] (setting [3]) were 0.647% and 11.2%, respectively. In addition, the Potency result in the test with 3D7, in the test with AA1029, in the test with AS120, in the test on ATS189, with ATS95 and with C2A was “inactive” in each case. In addition, the Potency entry in the test with CP185, in the test on CP191, in the test on CP192, in the test with CP194, with CP201 and in the test with CP203 was “inactive” throughout. For the same compound, the Potency result in the test on CP211, in the test on CP215, in the test with CP217 and in the test on CP237 was “inactive” each time.
`CC(C)(C(=O)c1cccnc1)c1cccnc1`: the figures for the activity, negative = inhibition in test [1] (setting [4]) and in [1] (setting [5]) were -8.96% and -23.5%, respectively. For the same compound, the Potency entry in the test with 3D7, in the test on AA1029, in the test with AS120, in the test on ATS189, in the test with ATS95 and in the test with C2A was “inactive” in each case. In addition, the Potency entry with CP185, in the test on CP191, with CP192, in the test with CP194, in the test on CP201 and in the test with CP203 was “inactive” each time. Moreover, the Potency result in the test with CP211, with CP215, with CP217 and in the test with CP237 was “inactive” throughout.
As for `CCN(CC)CCOC(=O)C(c1ccccc1)C1CCCCC1` (configuration not stated), the activity, negative = inhibition was 0.689% in [1] (setting [2]) and -1.84% in test [1] (setting [3]). Besides, the Potency entry in the test on 3D7, with AS120, in the test with ATS189, in the test with C2A, in the test on CP185 and in the test with CP191 was “inactive” each time. The Potency entry in the test with CP192, in the test with CP201, with CP211, in the test on CP217 and in the test with CP237 was “inactive” in each case.
In the case of `CN(C)CCCOc1nn(Cc2ccccc2)c2ccccc12`, the activity, negative = inhibition was -0.403% in [1] (setting [4]) and -0.662% in test [1] (setting [5]). In addition, the Potency result in the test with 3D7, with AS120, in the test with C2A, in the test on CP185, in the test with CP191 and in the test with CP192 was “inactive” in each case. Further, the Potency result in the test with CP194, in the test on CP201, with CP211, with CP215 and in the test on CP217 was “inactive” throughout. Besides, the Potency in the test with CP237 was 3.16 µM (active).
For the compound `O=c1c(-c2ccccc2)c1-c1ccccc1`, the Potency in test [1] (parasite line A) was 11.2 µM (active); in [1] (parasite line B), 10 µM (active); with 3D7 it was 11.2 µM (active); in the test on 7G8, 8.91 µM (active); in the test on ATS189 it was 10 µM (active).
Consider `CC[N+](CC)(CCNC(=O)C(=O)NCC[N+](CC)(CC)Cc1ccccc1Cl)Cc1ccccc1Cl`, for which the Potency in [1] (parasite line A) is 1.12 µM (active); in test [1] (parasite line B), 0.794 µM (active); in the test on 7G8, 7.94 µM (active); with AA1029 it was 2.82 µM (active); in the test on AS120, 1 µM (active); in the test with ATS189 it was 2.24 µM (active). Besides, the Potency in the test on ATS95 was 2.82 µM (active); in the test with C2A it was 10 µM (active); with CP185, 1.58 µM (active); with CP191, 4.47 µM (active); in the test on CP194, 2.39 µM (active); in the test on CP201, 4.78 µM (active). The Potency with CP203 was 1.35 µM (active); in the test on CP211, 1.07 µM (active); in the test with CP215, 3.79 µM (active); in the test on CP217, 7.94 µM (active); in the test on CP237, 3.16 µM (active).
Consider `CCCCC1=NC2(CCCC2)C(=O)N1Cc1ccc(-c2ccccc2-c2nn[nH]n2)cc1`, for which the activity, negative = inhibition in test [1] (setting [2]) is -0.908%; in test [1] (setting [3]), -26.5%. For the same compound, the Potency entry with 3D7, in the test with AA1029, with AS120, with ATS189, in the test with C2A and in the test on CP185 was “inactive” in each case. Besides, the Potency entry in the test on CP191, in the test with CP192, with CP194, in the test with CP201, in the test on CP203 and in the test with CP211 was “inactive” in each case. Moreover, the Potency entry in the test on CP215, in the test on CP217 and in the test on CP237 was “inactive” each time.
`CCN(CCCc1ccccc1)CCCc1ccccc1`: the values for the activity, negative = inhibition in [1] (setting [4]) and in test [1] (setting [5]) were -8.39% and -11%, respectively. For the same compound, the Potency result with 3D7, with C2A, in the test with CP191, with CP192, in the test on CP201 and in the test on CP217 was “inactive” throughout. For the same compound, the Potency in the test on ATS95 is 3.55 µM (active).
For `Cc1c(C)n(Cc2ccccc2)c2ccc(C(=O)OCCN(C)C)cc12`, the values for the activity, negative = inhibition in test [1] (setting [2]) and in [1] (setting [3]) were 11.1% and -2.16%, respectively. Also, the Potency result in the test on 3D7, in the test with AA1029, with AS120, with ATS189, in the test with ATS95 and with C2A was “inactive” each time. In addition, the Potency result in the test on CP185, with CP191, in the test on CP192, with CP194, with CP203 and in the test on CP211 was “inactive” each time. For the same compound, the Potency entry in the test on CP217 and in the test on CP237 was “inactive” throughout.
As to `CNCCC(Oc1ccccc1C)c1ccccc1` (configuration not stated), the activity, negative = inhibition in test [1] (setting [2]) was 4.27%; in test [1] (setting [3]), 4.69%. In addition, the Potency entry in the test with 3D7, with ATS189, with ATS95, in the test on C2A, in the test with CP185 and in the test with CP191 was “inactive” throughout. The Potency result in the test with CP192, in the test with CP201, in the test with CP211 and in the test with CP237 was “inactive” in each case.
For the compound `CC(=O)N/N=C/c1ccc([N+](=O)[O-])o1`, the Potency is 1.12 µM (active) in [1] (parasite line A), 12.6 µM (active) in test [1] (parasite line B), 7.94 µM (active) in the test with 7G8 and 7.08 µM (active) in the test on AS120. Moreover, the Potency entry in the test on 3D7, in the test on ATS189, with CP192, in the test with CP194, in the test with CP201 and with CP203 was “inactive” throughout. Further, the Potency result in the test on CP215 was “inactive”.
For the compound `COCc1c(C(C)C)nc(C(C)C)c(/C=C/[C@@H](O)C[C@@H](O)CC(=O)O)c1-c1ccc(F)cc1`, the values for the activity, negative = inhibition in test [1] (setting [2]) and in test [1] (setting [3]) were -9.49% and -12.9%, respectively. Besides, the Potency result in the test with 3D7, in the test on AA1029, in the test on AS120, with ATS189, in the test on ATS95 and with C2A was “inactive” throughout. In addition, the Potency result in the test on CP185, with CP191, with CP192, in the test with CP194, in the test on CP201 and with CP211 was “inactive” throughout. The Potency entry in the test on CP217 and with CP237 was “inactive” each time.
For the compound `N[C@H](Cc1c[nH]c2ccccc12)C(=O)O`, the values for the activity, negative = inhibition in [1] (setting [2]) and in test [1] (setting [3]) were 7.64% and 6.56%, respectively. In addition, the Potency result in the test on 3D7, in the test with AA1029, with AS120, with ATS189, in the test with ATS95 and in the test with C2A was “inactive” throughout. The Potency result in the test with CP185, in the test with CP191, with CP192, in the test with CP194, in the test on CP201 and in the test on CP203 was “inactive” throughout. The Potency entry in the test on CP211, in the test with CP215, in the test on CP217 and with CP237 was “inactive” throughout.
Take `CCN1CCCC1=O`: the activity, negative = inhibition in test [1] (setting [2]) was 3.13%; in [1] (setting [3]), 11.2%. Besides, the Potency entry in the test with 3D7, in the test on AA1029, in the test with AS120, in the test on ATS189, in the test with ATS95 and in the test on C2A was “inactive” throughout. Moreover, the Potency entry in the test with CP185, with CP191, with CP192, in the test on CP194, in the test with CP201 and in the test with CP203 was “inactive” throughout. Besides, the Potency result in the test on CP211, with CP215, with CP217 and in the test on CP237 was “inactive” in each case.
